{"source": "PubChem BioAssay (NCATS)", "note": "Results filed as inconclusive are left out. Unmarked numbers belong to inactive results. Calls follow the shape of the dose curve; as a rule, active = well fitted activation curve with a large enough effect; inconclusive = small, poorly fitted or top-dose-only effect; inactive = flat fitted curve, though single readings scatter."}
{"test": "Cellular Toxicity (caspase-3) Hek293 (AID 664);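 also: cells exposed to compound for 16 h at 37 °C before readout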", "details": "HEK293 caspase-3 activation, DMSO = 0%, 100 µM tamoxifen = 100%; series mostly up to 92.2 µM; caspase-3 activation: at the top concentration", "description": "NIH Chemical Genomics Center [NCGC]\nNIH Molecular Libraries Screening Centers Network [MLSCN]\nNational Institutes of Environmental Health Sciences [NIEHS]\nNational Toxicology Program [NTP]\nWe have developed a 1536-well cell-based assay for quantitative high throughput screening (qHTS) against a number of cell lines to determine in vitro caspase 3/7 of small molecules. This particular assay uses the Hek 293 cell line which is derived from human embryonic kidney cells.\nNCGC Assay Protocol Summary:\nThe Caspase-Glo 3/7 assay (Promega) is a homogeneous method to measure caspase-3 and caspase-7 activities in cultured cells. The quantitation of caspase 3/7 activity is based on the cleavage of a peptide-aminoluciferin substrate. After caspase cleaves the substrate the free aminoluciferin is liberated and serves as the substrate of luciferase, which generates the light. The luminescent signal is proportional to amount of caspase 3/7 activity present.\nUsing the Caspase-Glo 3/7 assay, the amount of caspase 3/7 activity was measured in the Hek 293 cell line with complete culture medium following compound treatment for 16 hours. The assay was performed in opaque white 1536-well plates. In the screen, tamoxifen and doxorubicin were used as positive controls. Library compounds were measured for their ability to cause the activation of caspase 3/7 in the cell line, as reflected by an increase in luminescence signal, in a concentration-dependent manner. Data were normalized to the controls for basal activity (DMSO only) and 100% stimulation (100 uM tamoxifen). AC50 values were determined from concentration-response data modeled with the standard Hill equation.\nqHTS protocol for caspase 3/7 assay in Hek 293 cells\n[Step] [Parameter] [Value] [Description]\n2. Time; 5 hr; 37 °C incubation\n4. Controls; 23 nL; Tamoxifen 0.23 uM to 100 uM & Doxorubicin 7.0 pM to 100 uM\n5. Time; 16 hr; 37 °C incubation\n6. Reagent; 5 uL; Caspase-Glo 3/7 reagent\n7. Time; 20 min; Room Temperature\n8. Detection; Luminescence; Viewlux plate reader\nKeywords: caspase 3/7, apoptosis, Hek 293 cell line, luminescence, NTPHTS, NTPHTS_NCGC, NIEHS, EPA, DSSTox, MLSMR, MLSCN, NIH Roadmap, qHTS, NCGC", "units": {"caspase-3 activation": "%"}}
{"molecule": "Oc1ccccc1Cl", "caspase-3 activation": -0.417}
{"molecule": "CC(=O)/C=C/c1ccccc1", "caspase-3 activation": 0.0694}
{"molecule": "Oc1c(Cl)c(Cl)c(Cl)c(Cl)c1Cl", "caspase-3 activation": -1.2}
{"molecule": "COC(=O)c1ccccc1C(=O)OC", "caspase-3 activation": 0.619}
{"molecule": "O=Cc1ccccc1", "caspase-3 activation": -0.171}
{"molecule": "c1ccc(Nc2ccc3ccccc3c2)cc1", "caspase-3 activation": 7.69}
{"molecule": "CCOC(=O)c1ccccc1N", "caspase-3 activation": -1.38}
{"molecule": "COC1=CC(=O)OC(CCc2ccc3c(c2)OCO3)C1", "note": "(stereo not drawn)", "caspase-3 activation": -1.85}
{"molecule": "Cc1ccccc1O", "caspase-3 activation": -0.0983}
{"molecule": "c1ccc2c(c1)-c1cccc3cccc-2c13", "caspase-3 activation": 1.9}
{"molecule": "CC(C)COC(=O)c1ccccc1C(=O)OCC(C)C", "caspase-3 activation": 1.06}
{"molecule": "CCOc1cc(C=O)ccc1O", "caspase-3 activation": 2.67}
{"molecule": "CC(C)(c1ccc(OCC2CO2)cc1)c1ccc(OCC2CO2)cc1", "note": "(stereo not drawn)", "caspase-3 activation": 27.7}
